PubChem BioAssay (NCATS)
Where “and” joins values, the source holds several entries; their conditions need not be identical. Equal values may be shown once. Inconclusive results are not listed. Where a call stands in place of a potency, no number is given. More than one record can exist for a structure, and the calls need not agree. Calls of active or inactive are those of the source. The call rests on the fitted dose curve; in most records, active means well fitted inhibition curve with a large enough effect; inconclusive means small, poorly fitted or top-dose-only effect; inactive means flat fitted curve, though single readings scatter. Numbered stars: 1 amine (or outer) side, 2 acyl side, 3 side chain; on linkers, the order of the positions; unused ones are H or OH. Bridge positions count the residues as written; N and C are the ends. Square brackets hold non-standard residues; d marks the D form. Peptide text beside a SMILES is read from it. I, II: the chains in the order shown. Actinocin(9to1) = Cc1c2oc3c(C)ccc(C(=O)[*:1])c3nc-2c(C(=O)[*:2])c(N)c1=O; NMeV = CN[C@H](C(=O)O)C(C)C; Sar = CNCC(=O)O

target: Glutathione peroxidase 1 (Homo sapiens) (UniProt P07203); assay: Primary qHTS Assay for Inhibitors of Recombinant Selenoprotein Glutathione Peroxidase 1 (GPX1) (AID 1845191); details: recombinant GPX1, GR-coupled NADPH fluorescence, 15 min; series mostly up to 48.8 µM; further: nearly all actives have a fitted effect of over 65% in size
Description: Assay Provider: Elias S.J. Arner MD PhD.
Department of Medical Biochemistry and Biophysics
Karolinska Institutet, Solna, Stockholm, Sweden
Selenoprotein glutathione peroxidases (GPX), like the ubiquitously expressed GPX1 and the ferroptosis modulator GPX4, enact their antioxidant activities by reducing hydroperoxides using glutathione. […] GPX1 and GPX4 inhibitors have thus shown promise as anti-cancer agents. Existing inhibitors are often promiscuous, or modulate GPX activity only indirectly, so novel direct inhibitors identified through screening against GPX1 and GPX4 could be valuable. Here, we developed optimized glutathione reductase (GR)-coupled GPX assays for the biochemical high-throughput screen (HTS) of almost 12,000 compounds with known mechanisms of action. Initial hits were triaged using a GR counter-screen, assessed for isoform specificity using a separate GPX2 assay, and were assessed for general selenocysteine-targeting activity using a thioredoxin reductase (TXNRD1) assay. With this suite of assays, we identified novel GPX1/GPX2- and GPX4-specific inhibitors and can here present a validated pipeline for future discovery research for selenoprotein-targeting agents.
SEQUENCE No. (e.g., 1, 2, 3, etc.); […] (e.g., Cells, Incubation, Reagent, etc.); VALUE; DESCRIPTION.
1; Reagent 1; 3 uL; GPx1 enzyme or no enzyme control in 1536-well, black, solid Greiner assay plate.
2; Compound; 25 nL; Kalypsis pin tool (Wako USA) equipped with a 1536-well pin head.
3; Incubation; 30 min; room temperature.
4; Reagent 2; 1 uL; 10 nM GPX1, 1 mM GSH, 0.5 mM CHP, 0.5 mM NADPH, 100 nM GR, 0.01% BSA substrate
5; Detection; Fluorescence; ViewLux microplate reader, excitation 340 nm and emission 450 nm.
6; Incubation; 15 min; room temperature.
7; Detection; Fluorescence; ViewLux microplate reader, excitation 340 nm and emission 450 nm.
NOTES (numbers refer to Sequence numbers above)
1. 3 uL of 16.66 nM GPX1 and 0.016% BSA in assay buffer (50 mM Tris-HCl, 2 mM EDTA (pH 7.5), 150 mM NaCl) was added to columns 3-48 of 1536-well assay plates using a BioRAPTR Flying Reagent Dispenser (Let's Go Robotics (LGR), Carlsbad, CA). A no-enzyme control (0.01% BSA in TES assay buffer) was added to columns 1-2.
2. 25 nL of test compounds and DMSO controls were added to each well with a pin tool (Kalypsys).
3. The assay plates were incubated for 30 minutes at room temperature.
4. 1 uL of master mix (500 nM glutathione reductase (GR), 5 mM reduced glutathione (GSH), 2.5 mM NADPH in assay buffer) was added. 1 uL of cumene hydroperoxide (CHP) ([2.5 mM] in 50% EtOH) was then added within 5 minutes to initiate the reaction. Final concentrations were: 10 nM GPX1, 1 mM GSH, 0.5 mM CHP, 0.5 mM NADPH, 100 nM GR, 0.01% BSA.
5. Initial fluorescence readout (t=0) at 340/450 nm was measured using a ViewLux multimodal detector (PerkinElmer, Waltham, MA).
7. Endpoint fluorescence readout (t=15) at 340/450 nm was measured 15 min after room temperature incubation.
Potency means the concentration at half of the fitted maximal effect.

Sequence of Glutathione peroxidase 1 (Homo sapiens) (P07203 whole entry, looked up): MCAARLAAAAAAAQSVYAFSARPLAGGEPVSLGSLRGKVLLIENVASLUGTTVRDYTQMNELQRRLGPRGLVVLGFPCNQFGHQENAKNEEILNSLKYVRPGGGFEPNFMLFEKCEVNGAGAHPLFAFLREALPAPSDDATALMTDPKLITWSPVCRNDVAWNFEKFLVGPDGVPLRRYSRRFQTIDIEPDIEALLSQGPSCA

SMILES	Potency
CCOc1ccc(Cc2nccc3cc(OCC)c(OCC)cc23)cc1OCC	inactive
CC(C)C[C@H]1C(=O)N2CCC[C@H]2[C@]2(O)O[C@](NC(=O)[C@@H]3C=C4c5cccc6[nH]c(Br)c(c56)C[C@H]4N(C)C3)(C(C)C)C(=O)N12	inactive
CNCCC=C1c2ccccc2CCc2ccccc21	inactive
CO/N=C1\CN(c2nc3c(cc2F)c(=O)c(C(=O)O)cn3C2CC2)CC1CN (stereo not given)	inactive
CCCOC(C(=O)OC1CCN(C)CC1)(c1ccccc1)c1ccccc1	inactive
CC(=O)O[C@]1(C(C)=O)CC[C@H]2[C@@H]3C[C@H](C)C4=CC(=O)CC[C@]4(C)[C@H]3CC[C@@]21C	inactive
CN(C)CCCOc1nn(Cc2ccccc2)c2ccccc12	inactive
CCOC(=O)n1ccn(C)c1=S	inactive
OC[C@@H](O)[C@@H](O[C@@H]1O[C@H](CO)[C@H](O)[C@H](O)[C@H]1O)[C@H](O)[C@@H](O)CO	inactive
CCCC1O[C@@H]2C[C@H]3[C@@H]4CCC5=CC(=O)C=C[C@]5(C)[C@H]4[C@@H](O)C[C@]3(C)[C@]2(C(=O)CO)O1 (stereo not given in full)	inactive
COc1cccc(OC)c1C(=O)N[C@@H]1C(=O)N2[C@@H]1SC(C)(C)[C@@H]2C(=O)O	inactive
Cc1ccccc1C(=O)Nc1ccc(C(=O)N2CCCC(N(C)C)c3ccccc32)cc1 (stereo not given)	inactive
C#C[C@]1(O)CC[C@H]2[C@@H]3CCC4=CC(=O)CC[C@@H]4[C@H]3CC[C@@]21C	inactive
CC(C)(CO)[C@@H](O)C(=O)NCCCO	inactive
CC(C)COC(=O)c1ccc(N)cc1	inactive
CCC(NC(C)C)C(O)c1ccc(O)c(O)c1 (stereo not given)	inactive
COc1ccc(C2C(=O)c3ccccc3C2=O)cc1	inactive
C[n+]1c2cc(N)ccc2cc2ccc(N)cc21 (tested in a mixture with another compound)	inactive
Cc1c2oc3c(C)ccc(C(=O)N[C@@H]4C(=O)N[C@H](C(C)C)C(=O)N5CCC[C@H]5C(=O)N(C)CC(=O)N(C)[C@@H](C(C)C)C(=O)O[C@@H]4C)c3nc-2c(C(=O)N[C@@H]2C(=O)N[C@H](C(C)C)C(=O)N3CCC[C@H]3C(=O)N(C)CC(=O)N(C)[C@@H](C(C)C)C(=O)O[C@@H]2C)c(N)c1=O (I: T[dV]P[Sar][NMeV] / II: T[dV]P[Sar][NMeV]; ester I:1-I:C, II:1-II:C; linker I:N-II:N via Actinocin(9to1))	inactive
Cc1cc(O)c(C(C)C)cc1Cl	inactive

SMILES	Potency
CC(C)NC[C@@H](O)COc1cccc2ccccc12	inactive
NC(=NCCCCCCN=C(N)/N=C(\N)Nc1ccc(Cl)cc1)/N=C(\N)Nc1ccc(Cl)cc1	inactive
O=C(O)c1cc2cc(Cc3cccnc3)ccc2o1	inactive
COCc1c(C(C)C)nc(C(C)C)c(/C=C/[C@@H](O)C[C@@H](O)CC(=O)O)c1-c1ccc(F)cc1	inactive
Cc1ccc(Nc2c(F)cccc2Cl)c(CC(=O)O)c1	inactive
COc1cc(OC)cc(OC)c1	inactive
COc1ccc(CN2CCN(C(c3ccc(F)cc3)c3ccc(F)cc3)CC2)c(OC)c1OC	inactive
C=C(CC)C(=O)c1ccc(OCC(=O)O)c(Cl)c1Cl	inactive
CC(=O)OCC(=O)[C@@]12OC(C)(C)O[C@@H]1C[C@H]1[C@@H]3C[C@H](F)C4=CC(=O)C=C[C@]4(C)[C@@]3(F)[C@@H](O)C[C@@]12C	inactive
Oc1c(I)cc(Cl)c2cccnc12	inactive
COc1cc(NS(C)(=O)=O)ccc1Nc1c2ccccc2nc2ccccc12	inactive and 25.5 µM (active)
O=c1ccc2ccccc2o1	inactive
C[C@]12CC[C@@H]3c4ccc(O)cc4CC[C@H]3[C@@H]1CC[C@@H]2O	inactive
C[C@H]1[C@H](NC(=O)/C(=N/OC(C)(C)C(=O)O)c2csc(N)n2)C(=O)N1S(=O)(=O)O (stereo in doubt)	inactive
CCN(CC)C(=O)N1CCN(C)CC1	inactive
NCCC(O)(P(=O)(O)O)P(=O)(O)O	inactive
Clc1ccc2c(c1)CCc1cccnc1C2=C1CCNCC1	inactive
CC1(C)CCC(NC(=O)[C@@H](N)CCC(=O)O)CC1	inactive
CCCSS/C(CCO)=C(\C)N(C=O)Cc1cnc(C)nc1N	inactive
COc1cccc(CCc2ccccc2OCC(CN(C)C)OC(=O)CCC(=O)O)c1 (stereo not given)	inactive
